Assay [1] concerns the target Cellular tumor antigen p53 (Homo sapiens) (UniProt P04637). Description: Primary qHTS for small molecule compounds that upregulate eGFP-tagged delta133p53alpha (in N-terminal) cells. (AID 2060322). Further: nearly all actives have a fitted effect of over 75% in size.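 On activation: cells pre-induced with doxycycline then dosed without doxycycline; series mostly up to about 56 µM; 0% = DMSO vehicle and 100% = reference activator.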 Conditions: NCI-H358 eGFP-delta133p53alpha fluorescence, 24 h; activation: active compounds read high. The procedure, abridged: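 NCI-H358 cells pre-induced 24 h with 10 ng/ml doxycycline for eGFP-delta133p53alpha, plated dox-free and exposed 24 h at 37C to titrated compounds. Fixed, Hoechst-stained; gated GFP peak intensity by laser scanning cytometry, normalized to DMSO (0%) and 57.5 uM 5-azacytidine (100%).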
A general note: qHTS replaces the single test concentration by a dilution series.

A short description of assay [2]: BET inhibitor-based combinations targeting novel dependencies in MECOM-rearranged (r) AML: SET-2 cell line (AID 2202231). Further: nearly all actives have a fitted effect of over 35% in size.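 On viability: plate controls were DMSO treated cells for no effect and wells without cells for full effect.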 As to conditions: SET-2 AML cells viability, CellTiter-Glo luminescence, 48 h; viability: active compounds read low, concentration not given here. A digest of the protocol:
(§1)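 A 48 hr incubation preceded viability reading by CellTiter-Glo, with 15 min room-temperature development. Dose series had 11 points; normalization used DMSO and empty wells; AUC was computed and mean-centered per line as Z-AUC.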

Assay [3] in a line: BET inhibitor-based combinations targeting novel dependencies in MECOM-rearranged (r) AML: OCI-AML3 cell line (AID 2202232). Further: nearly all actives have a fitted effect of over 35% in size. As to conditions: Potency: OCI-AML3 viability. A digest of the protocol:
as §1

Assay [4] in a line: BET inhibitor-based combinations targeting novel dependencies in MECOM-rearranged (r) AML: HNT-34 cell line (AID 2202234). Further: nearly all actives have a fitted effect of over 35% in size. A digest of the protocol:
(§2)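 Each compound is tested in an 11-point concentration series against 500 seeded cells/well for 48 hr. The luminescent viability signal is normalized to DMSO and blank wells, then reduced to AUC and a cell-line-centred Z-AUC.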

Assay [5] in a line: BET inhibitor-based combinations targeting novel dependencies in MECOM-rearranged (r) AML: UCSD-AML1 cell line (AID 2202235). Further: nearly all actives have a fitted effect of over 40% in size. A digest of the protocol:
as §2

The nature of assay [6]: BET inhibitor-based combinations targeting novel dependencies in MECOM-rearranged (r) AML: AML-191 cell line (AID 2202236; further: nearly all actives have a fitted effect of over 35% in size). A digest of the protocol:
as §1

A short description of assay [7]: BET inhibitor-based combinations targeting novel dependencies in MECOM-rearranged (r) AML: AML-194 cell line (AID 2202237; further: nearly all actives have a fitted effect of over 40% in size). A digest of the protocol:
as §1

Assay [8] is described as follows: BET inhibitor-based combinations targeting novel dependencies in MECOM-rearranged (r) AML: MV-4-11 cell line (AID 2202233). Further: nearly all actives have a fitted effect of over 45% in size. A digest of the protocol: as §2

The results in this text go back to PubChem BioAssay (NCATS).

Values joined by “and” are separate entries in the source; they are usually repeats but may differ in a detail not shown here. Equal values may be shown once. Inconclusive results are not listed. Values without a mark were called inactive. Active and inactive are the calls of the source. The call rests on the fitted dose curve; in most records, active means well fitted curve in the direction sought with a large enough effect; inconclusive means small, poorly fitted or top-dose-only effect, or another doubt; inactive means no such curve, though single readings can be large; an effect the other way counts as inactive or inconclusive.
Potency means the concentration at half of the fitted maximal effect.

Sequence of Cellular tumor antigen p53 (Homo sapiens) (P04637 whole entry, looked up): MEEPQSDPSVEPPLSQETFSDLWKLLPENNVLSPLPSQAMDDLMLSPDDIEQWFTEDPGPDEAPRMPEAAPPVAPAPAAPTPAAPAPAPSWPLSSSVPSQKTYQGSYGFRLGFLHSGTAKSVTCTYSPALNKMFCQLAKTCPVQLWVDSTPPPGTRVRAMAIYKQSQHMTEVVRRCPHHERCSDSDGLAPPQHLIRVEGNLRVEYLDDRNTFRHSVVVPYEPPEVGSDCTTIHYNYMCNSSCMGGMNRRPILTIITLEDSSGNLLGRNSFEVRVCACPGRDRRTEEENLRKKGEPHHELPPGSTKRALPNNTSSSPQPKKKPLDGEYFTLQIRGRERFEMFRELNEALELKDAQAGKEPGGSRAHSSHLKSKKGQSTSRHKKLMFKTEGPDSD

Turning to `COc1ccc(-c2ccc3cc(C(=O)O)ccc3c2)cc1C12CC3CC(CC(C3)C1)C2`, the activation in assay [1] was -14.2% and 5.04%. Moreover, the viability in assay [2] is 111%. In assay [3], the Potency was 0.0033 µM (active). The Potency result in assay [4], in assay [5], in assay [6] and in assay [7] was “inactive” in each case.
Turning to `OCCN1C[C@H](O)[C@@H](O)[C@H](O)[C@H]1CO`, the activation in assay [1] was -10.9%. Also, the viability in assay [2] is 115%. Further, the Potency entry in assay [3], in assay [8], in assay [5] and in assay [7] was “inactive” in each case.
`Cn1c(=O)c(Oc2ccc(F)cc2F)cc2cnc(NC3CCOCC3)nc21`: the activation in assay [1] was -33.7%. Besides, in assay [2], the viability is 115%. Also, the Potency entry in assay [3], in assay [4], in assay [5], in assay [6] and in assay [7] was “inactive” each time.
As to `COc1cc2c(cc1OC)CC(=O)N(CCCN(C)C[C@H]1Cc3cc(OC)c(OC)cc31)CC2`, in assay [1], the activation was -11.1%. In addition, the viability in assay [2] is 111%. In addition, the Potency entry in assay [3], in assay [8], in assay [5] and in assay [7] was “inactive” throughout.
Take `CCCCCNC(=O)N1CCC(CN(Cc2ccc(Cl)cc2)Cc2ccc([N+](=O)[O-])s2)C1` (stereo not given): in assay [1], the activation is -3.18%. Also, the Potency in assay [2] is 20.9 µM (active); in assay [3], 18.6 µM (active); in assay [8] it was 20.9 µM (active). Also, the Potency result in assay [5] and in assay [7] was “inactive” throughout.
Take `CCC(C)(C)c1ccc(CC(C)CN2C[C@@H](C)O[C@@H](C)C2)cc1` (stereo not given in full): the activation in assay [1] was -16.4%. Moreover, the viability in assay [2] is 82.6%. Moreover, the Potency result in assay [3], in assay [4] and in assay [5] was “inactive” in each case.
Regarding `COc1ccc(-c2oc3c(CC=C(C)C)c(O)cc(O)c3c(=O)c2O)cc1`, the activation in assay [1] is -9.57%. In assay [2], the viability is 97%. For the same compound, the Potency result in assay [3], in assay [4], in assay [5], in assay [6] and in assay [7] was “inactive” each time.
Turning to `Cn1c(=O)c(F)c(Nc2ccc(I)cc2F)c2c(=O)n(C[C@@H](O)CO)cnc21`, the activation in assay [1] was 15.6%. Moreover, the Potency in assay [2] is 16.6 µM (active); in assay [3], 0.0059 µM (active); in assay [4], 0.0833 µM (active); in assay [5], 1.32 µM (active).
For `CC[C@@H]1C(=O)N(C)c2cnc(Nc3ccc(C(=O)NC4CCN(C)CC4)cc3OC)nc2N1C1CCCC1`, the activation in assay [1] is 7.53%. The Potency was 0.468 µM (active) in assay [2]; 0.0525 µM (active) in assay [3]; 0.105 µM (active) in assay [8]; 0.105 µM (active) in assay [5]; 0.332 µM (active) in assay [7].
On to `CC(C)c1ccc2oc3nc(N)c(C(=O)O)cc3c(=O)c2c1`, for which the activation in assay [1] is 16.6% and 7.34%. Besides, the viability in assay [2] is 106%. In addition, the Potency in assay [3] and in assay [4] was 14.8 µM (active) throughout. Further, the Potency entry in assay [5] was “inactive”.
Turning to `Oc1ccc(C2=Cc3ccc(O)cc3OC2)cc1`, the activation in assay [1] was 5.86%. For the same compound, the Potency in assay [2] was 2.09 µM (active); in assay [3], 0.525 µM (active); in assay [4], 1.18 µM (active); in assay [5] it was 1.32 µM (active); in assay [6], 2.95 µM (active).
For the compound `CN(C(Cc1ccc(OS(=O)(=O)c2cccc3cnccc23)cc1)C(=O)N1CCN(c2ccccc2)CC1)S(=O)(=O)c1cccc2cnccc12` (stereo not given), the activation in assay [1] was 8.08%. For the same compound, in assay [2], the viability is 92.1%. In addition, in assay [3], the Potency entry was “inactive”. For the same compound, the Potency in assay [8] is 7.42 µM (active); in assay [6] it was 9.34 µM (active).
With `COC1CCC(C(=O)c2ccc3nc4c(cc3c2)CCCO4)CC1` (stereo not given), the activation in assay [1] is -1.02%. For the same compound, in assay [2], the viability was 105%. Moreover, the Potency entry in assay [3], in assay [8], in assay [6] and in assay [7] was “inactive” in each case.
Turning to `O=C1c2cccc(O)c2C(=O)c2c(O)cc(CO)cc21`, in assay [1], the activation was -5.26%. Also, the viability in assay [2] is 116%. Further, the Potency entry in assay [3], in assay [4], in assay [5], in assay [6] and in assay [7] was “inactive” each time.
With `CC(C(C)N1CC(=O)NC(=O)C1)N1CC(=O)NC(=O)C1` (stereo not given), the activation in assay [1] was 25.1%. Also, in assay [2], the viability was 107%. Further, the figures for the Potency in assay [3], in assay [8] and in assay [6] were 5.9 µM (active), 1.18 µM (active) and 9.34 µM (active), respectively. The Potency result in assay [7] is “inactive”.
For `Cc1cc2nc3c(=O)[nH]c(=O)nc-3n(CC(O)C(O)C(O)CO)c2cc1C` (stereo not given), the activation in assay [1] was -37.4%. Moreover, the viability in assay [2] was 106%. The Potency entry in assay [3], in assay [8], in assay [5], in assay [6] and in assay [7] was “inactive” throughout.
With `COc1cc2nccc(Oc3ccc(NC(=O)Nc4ccc(F)cc4F)c(F)c3)c2cc1OC`, the activation in assay [1] is 5.39%. The viability in assay [2] was 108%. Moreover, the Potency was 0.0934 µM (active) in assay [8], 1.66 µM (active) in assay [4] and 2.09 µM (active) in assay [5].
With `Cc1cc(Nc2cc(NC(=O)c3c(Cl)cccc3Cl)ccn2)nc(N)n1`, the Potency in assay [1] was 34.3 µM (active); in assay [2], 3.32 µM (active); in assay [8] it was 0.332 µM (active); in assay [4], 0.296 µM (active); in assay [5], 0.296 µM (active); in assay [6], 0.263 µM (active). The Potency in assay [7] was 0.332 µM (active).
On to `O=C(O)c1ccc(-n2nc(-c3ccccc3O)nc2-c2ccccc2O)cc1`, for which the activation in assay [1] was -1.69% and -24.7%. Further, the Potency in assay [2] is 20.9 µM (active); in assay [3], 14.8 µM (active); in assay [6] it was 16.6 µM (active). Besides, the Potency entry in assay [5] is “inactive”.
As to `C[C@]12CCC3c4ccc(O)cc4CCC3C1CCC2=O` (stereo not given in full), the activation in assay [1] is -0.196%. Further, in assay [2], the viability is 99.9%. In addition, the Potency entry in assay [3], in assay [6] and in assay [7] was “inactive” each time. Also, in assay [5], the Potency is 26.3 µM (active).
As to `Cc1cccc(N(C)C(=S)Oc2ccc3ccccc3c2)c1`, in assay [1], the activation is 2.82% and 1.76%. Besides, the viability in assay [2] was 85.9%. For the same compound, the Potency result in assay [3], in assay [4], in assay [5] and in assay [7] was “inactive” in each case.
As to `CCOC(=O)O[C@]1(C(=O)OCCl)CC[C@H]2[C@@H]3CCC4=CC(=O)C=C[C@]4(C)[C@H]3[C@@H](O)C[C@@]21C`, the activation in assay [1] is -7.34%. For the same compound, the Potency in assay [2] was 1.05 µM (active). Besides, in assay [8], the Potency result is “inactive”.
Take `Cc1cc2c(cc1CC(=O)c1sccc1S(=O)(=O)Nc1onc(C)c1Cl)OCO2`: the activation in assay [1] was -10% and -11%. Further, the viability in assay [2] is 68.3%. Also, the Potency entry in assay [8], in assay [4], in assay [5] and in assay [6] was “inactive” throughout.

The viability is a read-out of living cells in per cent, often relative to untreated cells.
